Molecules are shown by their SMILES. Several values for one entry are separate records, joined by “and”; a condition that tells them apart may be missing. Equal entries are not always repeated. Inconclusive results are not listed. A call without a number means that no potency is given here. Activity calls are given as the source filed them. Calls follow the shape of the dose curve; as a rule, active = well fitted cell-killing curve with a large enough effect; inconclusive = small, poorly fitted or top-dose-only effect, or effect the other way; inactive = no such curve, though single readings can be large or run the other way.
Potency is read from the fitted curve at half-maximal effect.

This experiment in a line: MultiTox-Fluor Cytotoxicity Assay - LYMP1-002 - Dead Cells (AID 960). Also: nearly all actives have a fitted effect of over 60% in size. Conditions: LYMP1-002 lymphoblastoid cells, dead-cell protease fluorescence; series mostly up to 46.1 µM. From the text: NIH Chemical Genomics Center [NCGC]
NIH Molecular Libraries Screening Centers Network [MLSCN]
National Institutes of Environmental Health Sciences [NIEHS]
National Toxicology Program [NTP]
We have developed a 1536-well cell-based assay for quantitative high throughput screening (qHTS) against a number of cell lines to determine in vitro cytotoxicity of small molecules. This particular assay uses a human lymphoblastoid cell line (LYMP1-002) purchased from Coriell Institute.
NCGC Assay Protocol Summary:
The MultiTox-Fluor Cytotoxicity Assay (Promega) is a homogeneous method to simultaneously measure the relative number of live and dead cells in culture by detecting changes in cell membrane integrity. There are two fluorogenic peptide substrates in the assay reagent. Viable cells are determined when the cell-permeant substrate (GF-AFC) enters the cell and is cleaved by protease from live cells resulting in liberated fluorophore. This live-cell protease activity restricted to viable cells is proportional to cell number. The dead cells are determined by using fluorogenic cell-impermeant peptide substrate (bis-AAF-R110) which cleaved by dead cell proteases leaking from damaged cell membrane.
Using the MultiTox-Fluor Cytotoxicity Assay, the relative number of dead cells was measured in the lymphoblastoid cell line with complete culture medium following compound treatment for 16 hours. The assay was performed in opaque black Kalypsys 1536-well plates. In the screen, tetraoctylammonium bromide was used as positive control. Library compounds were measured for their ability to cause acute toxicity in the cell line, as reflected by an increase in dead cell protease activity, in a concentration-dependent manner. Data were normalized to the controls for basal activity (DMSO only) and 100% stimulation (15 uM tetraoctylammonium bromide). AC50 values were determined from concentration-response data modeled with the standard Hill equation.
qHTS protocol for MultiTox-Fluor Cytotoxicity assay
[Step] [Parameter] [Value] [Description]
1. Reagent; 5 uL; 2500 lymphoblastoid cells/well
2. Time; 5 hr; 37 C incubation
4. Controls; 23 nL; Tetraoctylammonium bromide 6.4pM to 92 uM
5. Time; 16 hr; 37 C incubation
6. Reagent; 5 uL; MuliTox-Fluor Assay reagent
7. Time; 60 min; Room Temperature
8. Detection; dead-cell fluorescence (Ex/Em=485/520); EnVision plate reader
Keywords: cytotoxicity, lymphoblastoid cell line, fluorescence, NTPHTS, NTPHTS_NCGC, NIEHS, EPA, DSSTox, MLSMR, MLSCN, NIH Roadmap, qHTS, NCGC
Regarding `Cc1ccc(N)c([N+](=O)[O-])c1`, the Potency result is “inactive”. In the case of `O=[N+]([O-])c1cccc(Cl)c1Cl` it was “inactive”. In the case of `S=C1NC=NC2N=CNC12` (stereo not given) it was “inactive”; in that of `O=C1CCc2ccccc2O1`, “inactive”; in that of `CCC(C)c1ccccc1O` (stereo not given), “inactive”. In the case of `c1ccccc1` it was “inactive”.

As for `CN(C)CCCCCCN(C)C`, the Potency result was “inactive”. `COc1ccc2nc(N)sc2c1`: the Potency entry is “inactive”. The value for `Nc1ccc(Cl)cc1Cl` was “inactive”; that for `c1ccc2c(c1)c1cccc3ccc4cccc2c4c31` was “inactive”. In the case of `c1ccc2scnc2c1` it was “inactive”; in that of `c1ccc2c(c1)[nH]c1ccccc12`, “inactive”; in that of `C=CC(=O)OCCOCCOCCOCCOC(=O)C=C`, 20 µM (active) and 25.1 µM (active). In the case of `O=C1c2ccccc2C(=O)C1c1ccc2ccccc2n1` it was “inactive”; in that of `C=C(C)C1CC=C(C)C(O)C1` (stereo not given), “inactive”; in that of `COc1c2ccoc2cc2oc(=O)ccc12`, “inactive”. Regarding `CC(=O)OC/C=C(\C)CCC=C(C)C`, the Potency result was “inactive”. Regarding `O=C(O)c1ccc(O)cc1O`, the Potency result was “inactive”. In the case of `Cc1c(N=C=O)cccc1N=C=O` it was “inactive”; in that of `Cc1ccccc1C`, “inactive”; in that of `COCC(=O)O`, “inactive”. In the case of `O=S(=O)(O)c1ccccc1` it was “inactive”. Regarding `Cc1ccc([N+](=O)[O-])c(C)c1`, the Potency entry was “inactive”. In the case of `CCCN(CCC)C(=O)SCC` it was “inactive”. Turning to `CCCCOCCO`, the Potency entry is “inactive”. The value for `COC(=O)CCCCC(=O)OC` was “inactive”; that for `COC(=O)c1ccc(C=O)cc1` was “inactive”; that for `CC1=CC(C)(C)Nc2ccccc21` was “inactive”. In the case of `CCCCCCCCCCCC(=O)O` it was “inactive”. For the compound `Clc1cc(Cl)c(Cl)c(Cl)c1Cl`, the Potency result is “inactive”. Turning to `C1OCOCO1`, the Potency entry was “inactive”. Consider `C=Cc1ccccc1Cl`, for which the Potency entry was “inactive”. Turning to `O=NO`, the Potency entry is “inactive”. Regarding `C=CC(=C)CCC=C(C)C`, the Potency entry is “inactive”. In the case of `CCC(O)OC(O)CC` (stereo not given) it was “inactive”. In the case of `COc1cc(/C=C/c2ccccc2)oc(=O)c1` it was “inactive”. In the case of `ClCCCl` it was “inactive”; in that of `CCO[Si](CCCN)(OCC)OCC`, “inactive”; in that of `OCCNCCO`, “inactive”. As for `Cc1cccc([N+](=O)[O-])c1C`, the Potency result was “inactive”.

The values are drawn from PubChem BioAssay (NCATS).
